Screening data (PubChem BioAssay)
RGS4-Gao reg: modulators of RGS4 binding to Galphao, primary screen, biochemical, multiplexed bead flow cytometry; actives lie on both sides; binding response (% of control), % at 10 µM; 0.33% of 220,000 active; AID 1415, 2008; in the data active means binding response below about 49% or above about 150%; inactive means in between;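 further: fluorescent Galphao activated with aluminum fluoride binding bead-coupled RGS4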
Target sequence (P09471 whole entry, looked up): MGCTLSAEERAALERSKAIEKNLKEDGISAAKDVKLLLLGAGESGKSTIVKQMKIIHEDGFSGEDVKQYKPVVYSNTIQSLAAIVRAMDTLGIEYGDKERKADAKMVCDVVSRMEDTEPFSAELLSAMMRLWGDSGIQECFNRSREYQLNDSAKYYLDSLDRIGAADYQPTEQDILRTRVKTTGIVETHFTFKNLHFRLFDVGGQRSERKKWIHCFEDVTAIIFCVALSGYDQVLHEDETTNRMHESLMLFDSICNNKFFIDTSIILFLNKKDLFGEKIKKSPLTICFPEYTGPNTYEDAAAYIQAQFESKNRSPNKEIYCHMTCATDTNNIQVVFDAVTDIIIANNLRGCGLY
GSH fluor: compound fluorescence on glutathione beads, profiling panel, artefact control, biophysical, 488/530 nm, flow cytometry. fluorescence (KMESF) at 10 µM. GSH beads flow cytometry, compound fluorescence 488/530 nm; active compounds read high. AID 1776, 2009. 0.25% of 190,000 active; in the data active means fluorescence above about 89;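 further: glutathione beads carrying GST-tagged Bcl family fusion proteins plus one bare bead set; values are compound well signal with DMSO vehicle wells as background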
RGS7-Gao: RGS7-Galphao binding modulators, primary screen, biochemical, multiplexed bead flow cytometry. actives lie on both sides. 0.35% of 220,000 active. binding response (% of control), % at 10 µM. Guanine nucleotide-binding protein G(o) subunit alpha (Homo sapiens), P09471; in the data active means binding response below about 49% or above about 150%; inconclusive means no clear call, values can overlap the other calls; inactive means in between;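 further: fluorescent Galphao held in activated GDP-AlF4 state binding bead-coupled RGS7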
RGS16-Gao HTS: modulators of RGS16 binding to Galphao, primary screen, biochemical, human proteins, multiplexed bead flow cytometry. Regulator of G-protein signaling 16 (Homo sapiens) + Guanine nucleotide-binding protein …. 0.38% of 220,000 active. bead-based flow cytometry RGS16-Galphao binding, fluorescence; actives lie on both sides. binding response (% of control), % at 10 µM;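 further: Galphao activated by GDP with aluminum fluoride before binding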
Target sequence (O15492 whole entry, looked up): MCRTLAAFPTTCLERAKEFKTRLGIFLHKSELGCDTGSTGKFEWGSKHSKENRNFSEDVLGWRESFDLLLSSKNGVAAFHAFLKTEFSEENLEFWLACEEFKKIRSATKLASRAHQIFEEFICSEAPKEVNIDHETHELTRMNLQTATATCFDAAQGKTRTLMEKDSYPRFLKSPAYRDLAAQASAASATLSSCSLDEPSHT
Target sequence (P09471 whole entry, looked up): as the sequence (P09471 whole entry, looked up) above
RGS8-Gao reg: RGS8-Galphao binding modulators, primary screen, biochemical, multiplexed bead flow cytometry; Guanine nucleotide-binding protein G(o) subunit alpha (Homo sapiens), P09471; actives lie on both sides; response (percent of control binding), % at 10 µM; 0.34% of 220,000 active; in the data active means response below about 60% or above about 140%; inactive means in between;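 further: Galphao activated as the GDP aluminium fluoride complex binding bead-coupled RGS8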
Avidin fluor: green autofluorescence of compounds with avidin beads – biophysical, 488/530 nm, flow cytometry, artefact control, profiling panel | 0.38% of 220,000 active | fluorescence (KMESF) at 10 µM | compound fluorescence 488/530 nm; active compounds read high; in the data active means fluorescence above about 47
RGS-Gao: modulators of RGS–Galpha-o binding, primary screen, biochemical, multiplexed beads, flow cytometry, RGS4/7/8/16/19. AID 1504, 2009. multiplexed bead flow cytometry. 99% of 1,600 active. RGS4–Galpha-o binding response, % at 10 µM. shares compounds with RGS16-Gao HTS;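 further: fluorescently labeled Galpha-o bound to GDP with aluminium fluoride binding biotinylated RGS beads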
Avidin counter: disruption of biotin probe capture by avidin, counter-screen for RGS protein interaction modulators, biochemical, flow cytometry, bead-based; shares compounds with RGS16-Gao HTS; inhibition, % at 10 µM; streptavidin beads, fluorescein-biotin binding; 1,700 tested, under 10 active;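 active means inhibition above 50%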;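 further: median green fluorescence of gated singlet beads compared with DMSO control wells; 0% = DMSO wells and 100% = complete loss of bead fluorescence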
RGS8-Gao single: RGS8-Galphao binding modulators, confirmation, biochemical, multiplexed bead flow cytometry, single concentration. bead-based flow cytometry RGS8-Galphao binding, fluorescence; actives lie on both sides. 3% of 1,700 active. binding response (% of control), % at 10 µM. shares compounds with RGS16-Gao HTS; in the data active means binding response below about 72% or above about 130%; inactive means in between;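 further: Galphao activated as GDP AlF4 complex before binding bead RGS8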
RGS7-Gao single: RGS7-Galphao binding modulators, confirmation, biochemical, multiplexed bead flow cytometry, single concentration; response (percent of control binding), % at 10 µM; shares compounds with RGS16-Gao HTS; bead-based flow cytometry RGS7-Galphao binding; actives lie on both sides; 7.8% of 1,700 active; in the data active means response below about 75% or above about 130%; inactive means in between;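 further: fluorescent Galphao activated with GDP and aluminum fluoride binding bead-coupled RGS7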
RGS16-Gao conf: modulators of RGS16-Galphao protein binding, confirmation, biochemical, single concentration, multiplexed bead flow cytometry; shares compounds with RGS16-Gao HTS; bead-based flow cytometry; actives lie on both sides; response (% of control binding), % at 10 µM; 4% of 1,700 active; AID 1838, 2009; in the data active means response below about 74% or above about 130%; inactive means in between;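 further: Galphao activated as the GDP aluminium fluoride complex binding bead-coupled RGS16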
RGS4-Gao single: modulators of RGS4-Galphao protein binding, confirmation, biochemical, single concentration, multiplexed bead flow cytometry. AID 1840, 2009. actives lie on both sides. shares compounds with RGS16-Gao HTS. 4% of 1,700 active. binding response (% of control), % at 10 µM; in the data active means binding response below about 74% or above about 130%; inactive means in between
RGS19-Gao single: regulators of RGS19-Galphao binding, confirmation, biochemical, single point, multiplexed bead flow cytometry; 5% of 1,700 active; response (percent of control binding), % at 10 µM; shares compounds with RGS16-Gao HTS; bead-based flow cytometry RGS19-Galphao binding; actives lie on both sides; in the data active means response below about 50% or above about 160%; inactive means in between;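 further: 100% = no compound control and 0% = blank background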
The depositor's hits bear a star; u = inconclusive; x = not tested or not shown; [ ] = dose if it differs, or a comment. An excerpt weighted towards active compounds, which were near 1.2% of everything screened. Unless noted, how the calls were made is not given here.

SMILES	RGS4-Gao reg	GSH fluor	RGS7-Gao	RGS16-Gao HTS	RGS8-Gao reg	Avidin fluor	Avidin counter	RGS8-Gao single	RGS7-Gao single	RGS16-Gao conf	RGS4-Gao single	RGS19-Gao single	others
CC(C)C(=O)NC(=S)N(Cc1ccccc1)Cc1ccccc1	106	7	106	184*[activator]	123	6	-1	101	62*	88	70*	171*[activator]	RGS-Gao=106*
Cc1ccc(Sc2c(O)c3ccccc3n(C)c2=O)cc1	99	12	91	14*	68	1	0	103	107	105	109	96	RGS-Gao=99*
CCCn1nnc(NC(=O)c2cccc(OCC)c2)n1	101	32	110	101	101	32	x	x	x	x	x	x
O=C(NCc1ccccn1)c1ccco1	100	8	101	104	102	22	x	x	x	x	x	x
O=C(CCc1nnc(CCCCc2ccccc2)o1)NCCN1CCCCC1=O	101	8	98	107	104	10	x	x	x	x	x	x
CCOC(=O)c1ccccc1NC(=O)CSc1nc2c(c(=O)n(C)c(=O)n2C)n1C	100	25	100	101	100	13	x	x	x	x	x	x
O=C(Nc1ccccc1Br)C1CCN(C(=O)Cc2ccccc2)CC1	97	17	97	21*	90	6	1	106	105	109	103	110	RGS-Gao=97*
N#C/C(=C\N1CCCCC1)S(=O)(=O)c1ccc(Cl)cc1	109	x	u	110	107	8	x	x	x	x	x	x
O=C(c1cccs1)N1CCN(Cc2ccccc2[N+](=O)[O-])CC1	90	9	89	47	87	5	x	x	x	x	x	x
O=S(=O)(N1CCCCC1)N1CCN(c2ccccc2F)CC1	105	15	156*[activator]	119	104	70*	12	104	108	107	108	93	RGS-Gao=105*
CN1CCN(C(=O)c2cn(-c3ccccc3)nc2-c2cccnc2)CC1	152*[activator]	30	144	151	x	x	-1	101	100	99	101	89
CCCCOc1ccc(Cc2cnc(N)nc2N)cc1	100	x	u	100	99	6	x	x	x	x	x	x
COc1ccc(Br)cc1S(=O)(=O)n1ccnc1C	106	35	103	106	107	13	x	x	x	x	x	x
CCOC(=O)/C(C(=O)Nc1ccccc1Cl)=C1/NC(C)(C)Cc2ccccc21	x	17	x	x	x	x	5	95	73*	86	85	88
O=C(CSc1nc2ccccc2[nH]1)Nc1ccc(F)c(F)c1	x	44	x	x	x	x	0	105	98	104	105	95
Oc1ccc(Nc2nc3ccccc3nc2Nc2ccc(O)cc2)cc1	165*[activator]	24	161*[activator]	170	110	80*	0	95	84	90	87	81
O=S(=O)(NCCOc1ccccc1)c1ccc2ccccc2c1	90	12	89	-1.5*	86	5	x	x	x	x	x	x	RGS-Gao=90*
O=C(N/N=C/c1ccc(N2CCOCC2)o1)c1cccc([N+](=O)[O-])c1	87	10	87	18*	63	2	0	97	92	97	96	69	RGS-Gao=87*
COc1ccccc1CCc1nnc(CCC(=O)NCCCOc2cccnc2)o1	101	9	98	101	99	2	x	x	x	x	x	x
CN(C(=O)c1cccs1)c1ccc(OCC(=O)Nc2ccc(C(=O)O)cc2)cc1	98	x	u	101	102	4	x	x	x	x	x	x
COc1ccc2occ(C(=O)c3ccccc3)c2c1	100	13	u	98	99	11	x	x	x	x	x	x
O=C1/C(=C\c2ccc(-c3ccccc3[N+](=O)[O-])o2)C(c2ccccc2)=NN1c1ccccc1	-5.8*	65	7.8*	-1.8*	14*	-3	-5	100	86	98	95	86
Cc1nnc(SCC(=O)NC(=O)NCc2ccco2)s1	99	10	u	101	101	15	x	x	x	x	x	x
COc1cc(CC(=O)N2CCc3ccccc32)cc(OC)c1OC	146	44	x	x	x	x	2	100	99	98	98	98
Cc1nn(C)c(C(=O)NC2C3CC4CC(C3)CC2C4)c1Cl (centres undefined)	87	11	87	9.8*	63	5	0	100	94	93	96	93	RGS-Gao=87*
COc1cc(C(=O)N2CCC(O)(c3ccccc3)CC2)cc(OC)c1OC	x	13	x	x	x	x	-2	102	106	104	103	105
CC(=O)c1cnn(-c2c(Cl)cc(Cl)cc2Cl)c1C	100	x	u	99	101	9	x	x	x	x	x	x
Cc1ccccc1-n1c(SCC(=O)c2c(N)n(C)c(=O)n(C)c2=O)nc2sc3c(c2c1=O)CCCC3	88	10	89	22*	68	1	3	103	106	105	103	93	RGS-Gao=88*
